An excerpt weighted towards active compounds, which were near 3.2% of everything screened.
ERAP1 HTS inh = inhibitors of human ERAP1 aminopeptidase; recombinant ERAP1, Leu-AMC fluorescence, 60 min; 340,000 compounds, 0.15% hits; inhibition, % at 10.7 µM; Q9NZ08;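 active = mean replicate inhibition of at least 30%, or all replicates individually reaching that 30% level; inactive = mean below 30% and not every replicate reaching it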;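 note: 0% = neutral control wells and 100% = L-leucinethiol positive control wells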
DENV2 CPE = protects cells from dengue virus 2 cytopathic effect; DENV2-infected cells, cytopathic effect rescue, plate reader; AID 651640; 350,000 compounds, 1.7% hits; CPE inhibition, % at 9.99 µM; in the data active = CPE inhibition above about 20%, passing the limit was not always enough; inconclusive = no clear call, values can overlap the other calls; tested in BHK-21 cells;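 note: 0% = median of neutral control wells and 100% = median of positive control wells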
INS-1E GSIS act = GLuc luminescence reporter in INS-1E cells, primary screen for activators of glucose-dependent secretion of insulin | activation, % at 16.6 µM | 370,000 compounds, 0.61% hits | INS-1E GLuc reporter insulin secretion, 2-3 h;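 active = lowest replicate activation of at least 40%, so every replicate reaches that level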;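 note: 0% = median of neutral control wells and 100% = median of IBMX positive control wells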
CaV13 FRET inh = Primary screen for inhibitors of IQ motif and Ca2+-dependent inactivation inhibitor domain binding in CACNA1D, Förster resonance energy transfer in living cells, …; HEK cells, CFP/YFP FRET ICDI-IQ, plate reader, 10 min; percent FRET-ratio fall versus neutral wells; inhibition, % at 12.3 µM; 340,000 compounds, 0.098% hits; AID 743397;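 active = mean replicate inhibition of at least 30% and at least 1% of replicates passing that level; inconclusive = only one of the two criteria is met; inactive = neither criterion is met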;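 note: 0% = median of the neutral control wells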
Ecoli rRNA inh = inhibits bacterial ribosomal RNA function over humanized ribosomes; E. coli WT GFP vs humanized-ribosome RFP mutants, fluorescence, 24 h; stronger effect = lower value; DMSO median 0, no signal -100; GFP signal change (wild-type ribosome), % (concentration not given with the values); 350,000 compounds, 1.6% hits;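 active = significant combined selectivity score with lowered wild-type GFP, culture density cut under 30%, mutant RFP and density less affected; inactive = any of these conditions unmet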
PGC1a acetyl inh = modulators of PGC1a acetylation; inhibition, % at 15.6 µM; 350,000 compounds, 0.17% hits; AID 651687; U2OS PGC1a acetylation, AlphaScreen anti-acetyl-lysine; with virally co-expressed GCN5 acetyltransferase;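 active = every replicate shows inhibition of at least 40%; inconclusive = mean inhibition at least 40% but some replicate below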;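 note: 0% = neutral control wells and 100% = positive control wells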
The depositor's hits bear a star; ? = inconclusive; / = no result shown.

SMILES	ERAP1 HTS inh	DENV2 CPE	INS-1E GSIS act	CaV13 FRET inh	Ecoli rRNA inh	PGC1a acetyl inh
CCOc1ccc(NC(=O)c2ccc(NC(=O)c3ccc(CN4CCOCC4)cc3)cc2)cc1	/	-2	2	-3	5	5
CO[C@@H]1CN(C)C(=O)c2cc(NC(=O)c3ccc4c(c3)OCO4)ccc2OC[C@@H](C)N(CCC(F)(F)F)C[C@H]1C	0	23*	-8	/	-5	15
CCCn1c(-c2ccc[nH]c2=O)nc2cc(C)c(C)cc21	-6	25*	22	-3	3	14
O=S(=O)(N[C@H]1CC[C@H](CCn2cc(-c3ccccn3)nn2)O[C@H]1CO)c1cccc(Cl)c1	-1	-4	-4	/	-1	-7
Cc1ccc(OC(=O)CCC(=O)Oc2ccc(C)cc2C)c(C)c1	-2	-7	-5	-10	-6	-6
CCOC(=O)c1ccc(NC(=O)CNNC(=O)COc2ccccc2C)cc1	1	-6	-49	-2	-29*	/
COc1ccc(S(=O)(=O)N[C@@H]2CC[C@H](CCn3cc(-c4cccc(F)c4)nn3)O[C@H]2CO)cc1	/	-3	-14	/	-4	-5
C[C@@H]1CN([C@@H](C)CO)C(=O)c2cc(C#CC3CCCC3)cnc2O[C@@H]1CN(C)S(=O)(=O)c1cccc(F)c1	0	15	-21	/	3	-16
CC(C)CC#Cc1ccc2c(c1)O[C@@H](CN(C)Cc1ccc(F)cc1)[C@@H](C)CN([C@H](C)CO)S2(=O)=O	-1	45*	-17	/	2	-20
N/C(=N\OC(=O)CC(c1ccccc1)c1ccccc1)c1cccnc1	5	-6	3	-8	-20*	-19
CO[C@@H]1CN(C)C(=O)c2cc(NC(=O)c3ccc4c(c3)OCO4)ccc2OC[C@@H](C)N(CC2CC2)C[C@H]1C	-5	0	-10	/	-3	105*
CCS(=O)(=O)N1CCCCN2[C@@H](CO)[C@H](c3ccc(C#Cc4ccccc4OC)cc3)[C@@H]2C1	-2	-4	-8	/	3	-3
CC1=CC(C)(C)Nc2ccccc21	-3	28*	7	-1	0	5
C[C@H](O)C#Cc1ccc2c(c1)O[C@@H](CN(C)Cc1ccncc1)[C@H](C)CN([C@H](C)CO)S2(=O)=O	-3	-8	21	/	-3	-1
C[C@H]1CN([C@@H](C)CO)C(=O)c2ccccc2-c2ccccc2CO[C@@H]1CN(C)S(=O)(=O)c1ccc(F)cc1	2	2	8	/	6	8
O=C(Nc1ccc(-c2ccccc2)cc1)[C@@H]1[C@@H](CO)[C@@H]2Cn3c(cccc3=O)[C@H]1N2Cc1ccccc1	-1	-3	-14	/	-41	/
O=C(C[C@@H]1CC[C@H]2[C@@H](COC[C@H](O)CN2C(=O)Nc2ccc(Cl)cc2)O1)NCCc1ccncc1	-4	?	-12	/	-25	8
Cc1cc(C)nc(SCCC(=O)Nc2cccc3ccccc23)n1	/	/	/	/	/	6
C[C@@H]1CN([C@@H](C)CO)C(=O)c2cc(NC(=O)C3CC3)ccc2O[C@@H]1CN(C)Cc1ccc(C(F)(F)F)cc1	-2	-3	-11	/	-7	5
CC(=O)NC(Cc1ccc(F)c(F)c1)C(=O)NC1CCN(c2c(Cc3ccccc3)c(C)nc3ncnn23)CC1 (stereo not given)	-1	/	3	-7	-6	-8
Cc1noc(C)c1NC(=O)Nc1ccc2c(c1)C(=O)N([C@@H](C)CO)C[C@H](C)[C@H](CN(C)CC1CC1)O2	-1	-2	-3	/	4	-6
O=C(C[C@H]1C[C@@H]2c3cc(NC(=O)Nc4ccccc4F)ccc3O[C@@H]2[C@@H](CO)O1)NC1CCCC1	-4	23*	-27	/	2	-1
C[C@@H]1CCCCO[C@@H](CN(C)C(=O)Nc2ccc(F)cc2)[C@@H](C)CN([C@@H](C)CO)C(=O)c2cc(NC(=O)C3CCCCC3)ccc2O1	1	-2	-15	/	4	0
CCNc1nc(NCC)nc(N(C#N)C(C)C)n1	/	5	48*	-3	5	6
O=S(=O)(NC1CCN(Cc2ccc(OCCO)cc2)CC1)c1cccc2cccnc12	-3	8	/	/	/	-2
COc1ccc2c3c(n(C)c2c1)[C@H](CO)N(C(=O)c1cccnc1)CC31CN(S(C)(=O)=O)C1	-5	-5	1	/	2	0
COc1ccc(CCNC(=O)CSC2=NS(=O)(=O)c3ccccc3N2)cc1OC	-1	82*	25	-2	3	4
